Results reported in ChEMBL document CHEMBL4513216, “Probing the Open Global Health Chemical Diversity Library for Multistage-Active Starting Points for Next-Generation Antimalarials” (ACS Infect Dis, 2020).
Screen size: about 69,000 compounds; about 8,600 (12%) showed an effect of 50% or more. For the sample, strong results were picked, then their nearest neighbours and some compounds at random.

Test system: Plasmodium berghei
Test: Screen against P. berghei liver stage (PbLuc), transformed with Luciferase, at 10uM
Type: functional, HepG2
Conditions: tested at 10 uM

Row | SMILES | INHIBITION [%]
1 | CNc1nc(N2CCN(C3CCCCC3)C(CCO)C2)nc2c1CCC2 (stereo not drawn) | 12
2 | Cc1cc(C)nc(N2CCC(C(=O)O)(n3ccc(C(C)(C)C)n3)CC2)n1 | 25.4
3 | COCCN(C)C(C(=O)O)c1ccc(C)c(C)c1 (stereo not drawn) | 19.4
4 | CN(CCC(N)=O)Cc1cc(Br)cs1 | 24
5 | COc1cc(Oc2ccc(C(N)=O)cn2)ccc1CN1CCCC1 | -0.27
6 | Cc1cnc(C(=O)N2CCOCC2c2ccccc2)cn1 (stereo not drawn) | 43.6
7 | Cc1nn(C)cc1-c1cc(C(=O)NCC(C)(C)c2ccc(F)cc2)n[nH]1 | 5.75
8 | CC1CN(CC(=O)Nc2ccncc2)CCN1Cc1nccn1C (stereo not drawn) | 8.9
9 | Cc1cc(NC(=O)N2CCOCC2)nn1-c1ccccc1Cl | 33.4
10 | Cc1ccc(-n2cc(CN3CCOCC3)c(-c3cccc(C)c3)n2)cc1 | 56.1
11 | Cc1ncc(CC(=O)N2CCC3(CCC(=O)N(CCO)C3)CC2)c(=O)[nH]1 | 46.1
12 | COc1cc(NC(=O)NCC2CCCO2)cc(OC)c1OC (stereo not drawn) | 29.8
13 | CCCS(=O)(=O)N1CCC2(CN(c3cnn(C)c3)C(=O)CN2C)C1 (stereo not drawn) | 21.6
14 | O=C(O)C1CCCN(c2nc3c(-c4ccccc4)csc3c(=O)[nH]2)C1 (stereo not drawn) | 36.6
15 | Cc1nnc(CCNC(=O)[C@H]2CNC[C@@H](C(=O)N3CCCC3)C2)s1 | -5.08
16 | c1coc(CN2CCCn3c(nnc3Cn3cccn3)C2)c1 | 4.68
17 | Cc1nc2c(Nc3cccc(C#N)c3)nc(N)nc2n1C | -42.8
18 | CCC(O)CN1CCN(C(=O)c2cccc3[nH]ncc23)CC1 (stereo not drawn) | -29.8
19 | CCOc1ccc(C(=O)Nc2c(C)nc3scc(C)n3c2=O)cc1 | 5.58
20 | Cc1c(C(C)NC2CCCC2)cnn1-c1ccc(F)cc1F (stereo not drawn) | 31.9
21 | CC(C)c1noc(-c2ccc(NCCCN3CCCC(O)C3)nc2)n1 (stereo not drawn) | 53
22 | O=C(NC1CC1)c1ccnc(-c2cc(NCCO)nc3[nH]ccc23)c1 | -20.1
23 | CN(C)CCN1C[C@@H]2CN(S(=O)(=O)c3cccs3)C[C@@H]2C1=O | -9.74

Row | SMILES | INHIBITION [%]
24 | CC(C)(C)CC(=O)NC(C)(C(N)=O)c1cccc(Cl)c1 (stereo not drawn) | 74.5
25 | Cc1sc2nc(CCN)nc(N(C)CCCC3CCCO3)c2c1C (stereo not drawn) | 43.2
26 | Nc1no[n+]([O-])c1C(=O)NCc1cccnc1 | 42.8
27 | Cc1nc(C(Cc2ccsc2)NC(=O)CCN2CCOCC2)sc1C (stereo not drawn) | -11.95
28 | CC(=O)N1CCN(CCCOc2ccccc2F)CC(C(N)=O)C1 (stereo not drawn) | 46
29 | Cc1nnsc1CN(C)C(=O)CN1CC2(CCNCC2)OC1=O | 51.8
30 | O=C(CS(=O)(=O)C1CCCC1)NC(c1ccc(F)cc1)C1CC1 (stereo not drawn) | -32.6
31 | Cc1cnn(Cc2cc(F)ccc2F)c1NC(=O)C1CCOCC1 | 72.3
32 | Cc1ccc2c(c1)CN(C(=O)c1cccs1)C(CN(C)C)CO2 (stereo not drawn) | -10.5
33 | CCn1cnnc1C1CCN(C(=O)CCCOc2ccccc2)CC1 | 60.9
34 | O=C(c1cccnc1N1CCCCC1)N1CCCC(n2ccnc2)C1 (stereo not drawn) | 22.55
35 | O=C1CCC2(CCN(Cc3cscn3)CC2)CN1CC1CCCO1 (stereo not drawn) | -23.5
36 | Cn1ccc(N2CCCC(NC(=O)c3ccc(Cl)o3)C2=O)n1 (stereo not drawn) | -34.8
37 | O=C(Nc1ccc(CCN2CCSCC2)cc1)NC1CC1 | 1.79
38 | CCOC(=O)CCC(=O)N1CCC(Oc2ccc(C(F)(F)F)cn2)CC1 | 32.4
39 | Cc1cc(C)n(-c2ccc(C(C)NS(N)(=O)=O)cc2)n1 (stereo not drawn) | 37.1
40 | COc1cccc(CC2CN(C3CCN(C(C)=O)CC3)CCO2)c1 (stereo not drawn) | 1.81
41 | CCc1cc(N(C)Cc2cc[nH]n2)n2nc(C)c(C)c2n1 | 81.7
42 | Cn1cc(N2CC3(CCN(Cc4ccccc4)CC3)OCC2=O)cn1 | 14.1
43 | OC1(CN2CCOC(CNc3cccnn3)C2)CCCCC1 (stereo not drawn) | 25.4
44 | Cc1cc(C(=O)Nc2ccc(OCCN3CCN(C)CC3)cc2)[nH]n1 | -49.9
45 | Cc1nc(C2CCCN2CC(=O)NCCc2ccc(Cl)cc2)no1 (stereo not drawn) | 44.1
46 | CC(C)(C)C(=O)Cn1nc(C2CC2)cc(C(F)(F)F)c1=O | 77.6

Row | SMILES | INHIBITION [%]
47 | Cc1cc(C)n(-c2ccc(C(=O)NCC(CO)Cc3ccco3)cc2)n1 (stereo not drawn) | 32.1
48 | O=c1[nH]cnc2c1CCN(S(=O)(=O)c1ccc(Cl)cc1)C2 | 36.2
49 | COCC(=O)N1CCc2ccccc2C12CCNCC2 | 40.5
50 | O=C(C1=CCCCC1)N1CCO[C@H]2[C@H](Oc3ccccn3)CC[C@@H]21 | 27.6
51 | COCCc1noc(CN(C)C(=O)C(C)N2CCc3ccccc3C2)n1 (stereo not drawn) | 2.29
52 | c1cnc(-c2noc(C3CN(Cc4ccc5c(c4)CCO5)C3)n2)nc1 | 27.5
53 | O[C@@H]1CN(Cc2ccc(F)c(F)c2)CC[C@H]1NCc1ccccn1 | 46.7
54 | Cc1cc(CN2CCOC(CN(C)C)C2)no1 (stereo not drawn) | 53.8
55 | Cc1noc([C@H]2C[C@H]3CN(C(=O)Cc4ccsc4)CC[C@H]3O2)n1 | -14.1
56 | CCc1ncc(CN2CCN(c3cc(NC4CC4)nc(N)n3)CC2)cn1 | -55
57 | COc1cc(C(=O)Nc2nc(C)no2)cc(OC)c1Br | 91.4
58 | CC(C)c1nnc(CCC(=O)N2CCOC(c3cnccn3)C2)o1 (stereo not drawn) | 11.8
59 | O=C(c1ccc2[nH]cnc2c1)N1CCCC1Cn1cccn1 (stereo not drawn) | -0.514
60 | CCS(=O)(=O)CCNC1CCN(c2nc3ccc(Cl)cc3s2)CC1 | 85.2
61 | NC(=O)[C@H]1CCCN1C(=O)c1csc(-c2ccc(C(F)(F)F)cc2)n1 | -2.25
62 | Cc1cnc(N2CCC(OCCN3CCCCC3)C2)nc1C (stereo not drawn) | 54.5
63 | CC(C)c1cc(C(=O)N2CCN(Cc3ccc(C#N)cc3)CC2)n[nH]1 | 82.5
64 | Cc1nc2cc(C(=O)N3CCCC(n4ccnc4)C3)ccc2n1C (stereo not drawn) | 33.3
65 | CCOc1ccc(Cl)cc1NC(=O)N1CCC(n2cncn2)CC1 | 47
66 | CSCC(CCO)NC(=O)c1cccc(C)c1Cl (stereo not drawn) | 54.1
67 | Cc1csc2nc3n(c(=O)c12)CCN(Cc1c[nH]cn1)CC3 | 17.1
68 | COc1ccc(-n2ncc(C(C)NC3CCSCC3)c2C)cc1 (stereo not drawn) | 53.8
